About 83,000 compounds went through this panel and 20% of them were active in at least one assay; those are over-represented in the sample as a whole.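 48-hour exposure, single concentration, 96-well plates; percent growth endpoint where 0 means no net growth. Active: below 10.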 Unmarked numbers belong to inactive results. The source made the active and inactive calls.
Assays:
Test in all cases: NCI-60 one-dose screen, 48 h (100 = growth as untreated, 0 = no growth, -100 = all killed)
Details in all cases: 10 µM unless noted
[1] = system: NCI-H23 lung
[2] = system: NCI-H226 lung
[3] = system: NCI-H322M lung
[4] = system: HOP-62 NSCLC
[5] = system: NCI-H460 lung
[6] = system: HOP-92 NSCLC
[7] = system: NCI-H522 lung
[8] = system: A549/ATCC NSCLC
[9] = system: 786-0 renal
[10] = system: COLO 205 colon

Compound	growth [1]	growth [2]	growth [3]	growth [4]	growth [5]	growth [6]	growth [7]	growth [8]	growth [9]	growth [10]
Cc1c(Cl)cccc1C(=O)Nc1nc2c(s1)CN(C(=O)c1ccc(C(F)(F)F)cc1)CC2	33.7%	50.9%	45.2%	41.8%	0.935% (active)	35.9%	11.4%	25.5%	40.3%	6.86% (active)
COc1ccc(/C(C)=C(/c2ccc(OCCCN(C)C)cc2)c2ccc(OC(=O)c3ccccc3)cc2)cc1	82.2%	102%	87%	92.3%	67.1%	52.5%	75.1%	69.4%	73%	94.4%
CCOC(=O)/C=C1\S/C(=N\Nc2cc(=O)[nH]c3ccccc23)N(c2ccccc2)C1=O	97.9%	95.4%	101%	92.1%	107%	88.8%	96.7%	103%	101%	106%
N=C(N)c1ccc(-c2ccc(-c3ccccc3)s2)cc1	85.5%	103%	49.2%	74.6%	-16.6% (active)	73.2%	-26.5% (active)	60.1%	78.8%	-42.9% (active)
CCN(CC)CCCOc1ccc2ncnc(Nc3ccc(Oc4cccc(C(F)(F)F)c4)c(Cl)c3)c2c1	15.4%	73.1%	16%	13.6%	-87.7% (active)	27.3%	-2.46% (active)	5.61% (active)	-83.9% (active)	-36.7% (active)
Nc1[nH]n2cc(-c3ccc(F)cc3)nc2c1N=Nc1ccc(S(N)(=O)=O)cc1	80.9%	88.4%	41.9%	90.7%	58.8%	74.9%	55.3%	84.6%	68.1%	95.1%
COc1ccc(/C=C2\CN(C(=O)C(Cl)Cl)C/C(=C\c3ccc(OC)cc3)C2=O)cc1	-36.9% (active)	61.3%	4.8% (active)	40.5%	-34.5% (active)	-3.88% (active)	14.9%	4.79% (active)	-48.4% (active)	-34.2% (active)
O=C(NNc1cnccn1)c1nc2cc(F)ccc2n2cccc12	25.4%	14.1%	18%	15%	2.78% (active)	34.9%	-2.38% (active)	11.1%	28.6%	7.25% (active)
COc1cccc(CCNc2ncnc3c2ncn3Cc2nnc3c4ccccc4c(Cl)nn23)c1	70.1%	66.6%	52.8%	57.5%	61.5%	42.7%	5.17% (active)	77.8%	57.7%	90.9%
CCN(CC)CCCN1C(=O)c2c(c(C)c3c(oc4ccc(OC)cc43)c2C)C1=O	104%	32.4%	102%	93.9%	108%	86.7%	93.9%	101%	40.2%	92.2%
COc1ccc(N2CCC(=S)NC2=S)cc1	99.2%	86.4%	105%	108%	107%	104%	87.4%	99.8%	103%	108%
CN1CCN(c2ccc(NC(=O)c3cncnc3Nc3ccc(OCc4cccc(F)c4)c(Cl)c3)cc2)CC1	78%	94.9%	81.1%	33.1%	5.33% (active)	57.1%	103%	57%	56%	6.12% (active)
S=c1[nH]c(=S)c2c(-c3ccccc3)c(-c3ccccc3)oc2[nH]1	97.8%	92.7%	118%	92.6%	108%	100%	97.5%	95.7%	103%	120%
CCCCNC(=O)c1cc([N+](=O)[O-])cc(C2CCCCC2)c1O	8.28% (active)	29.5%	55.3%	57.7%	30%	-13.6% (active)	25.4%	32%	40.7%	56.4%
Nc1ccc(-c2csc(-n3[nH]c(=O)ccc3=O)n2)cc1	98%	92.2%	103%	107%	102%	103%	93.4%	101%	87.1%	109%
CN(C)c1ccc(-c2nc(-c3ccccc3)c(-c3ccccc3)[nH]2)cc1	92.2%	106%	85.9%	100%	88.9%	52.2%	77.4%	99.5%	94.6%	129%
COc1ccc2cc(-c3ccnc4c(N=Nc5ccc(Cl)cc5)c(N)nn34)ccc2c1	108%	90.2%	102%	94.4%	100%	98.7%	95.6%	81.9%	106%	110%
COc1ccc2nc(Cl)c(/C=C3\CC(c4ccccc4)=NN(c4ccccc4)C3=O)cc2c1	78.8%	55.6%	74.6%	48.4%	67.8%	-20.3% (active)	65.6%	65.2%	-4.27% (active)	99.3%
Cc1c(CC(=S)N2CCOCC2)nnn1-c1cccc(C(F)(F)F)c1	107%	107%	109%	101%	103%	111%	89.6%	107%	110%	119%
COc1ccccc1N(C(C)=O)C1=C(Cl)C(=O)c2ccccc2C1=O	-12.1% (active)	23.7%	38%	38.6%	4.81% (active)	-14.9% (active)	-78% (active)	8.36% (active)	37.2%	-11.7% (active)
OCCNCCNC(Cc1ccc(Cl)cc1)c1ccccc1 (stereo not given)	96.2%	98.1%	93.1%	72.2%	107%	38.4%	64.1%	88.1%	57.5%	70%
O=C(/C=C(O)/C=C/c1cccc2[nH]ccc12)/C=C/c1cccc2[nH]ccc12	80.5%	99.5%	98.9%	76.4%	98.3%	62.1%	34%	87.5%	86%	55.8%
COc1cccc(NCc2nnc(Nc3ccc(Cl)cc3)c3ccccc23)c1	2.05% (active)	-22.9% (active)	3.32% (active)	-17.1% (active)	0.101% (active)	-32.8% (active)	-43.8% (active)	2.56% (active)	-5.76% (active)	-22.2% (active)
O=C1C(Nc2ccccn2)=C(I)C(=O)c2ncccc21	-35.1% (active)	33%	-31.2% (active)	-72.5% (active)	-61.4% (active)	-2.25% (active)	-63.1% (active)	-48.8% (active)	-22.9% (active)	49.2%
Cc1ccc(C(=O)c2ccc(CC(=O)NN3C(=O)c4ccccc4C3=O)n2C)cc1	100%	97.8%	102%	88.9%	104%	97.8%	88.1%	101%	103%	105%
C=C(C)[C@@H]1CCC[C@]2(C(=O)N3CCN(C)CC3)CC[C@]3(C)[C@@H](CC[C@@H]4[C@@]5(C)CC/C(=N\NC(=O)c6ccncc6)C(C)(C)[C@@H]5CC[C@]43C)[C@@H]12	93.3%	101%	93.7%	96.9%	88%	107%	98.3%	99.5%	93.6%	99.1%

Reference: PubChem BioAssay (NCI)
